# Compound activity: PubChem, National Center for Advancing Translational Sciences (NCATS)
# Hits are enriched below; roughly 19% of the tested compounds scored in any of these assays.
# BCR signal inh = qHTS Assay to Find Inhibitors of Chronic Active B-Cell Receptor Signaling. ABC-DLBCL IkBa-CBG/CBR reporter, luminescence ratio, 4 h. Potency, µM (doses to about 46.1 µM), for inactives: at the top dose activity change, negative = inhibition, actives largely listed as inhibitors. 340,000 compounds, 0.05% hits. AID 493014, 2011; active means well fitted inhibition curve with a large enough effect in the signal ratio, with a control signal flat, not every such curve was filed as active; inconclusive means small, poorly fitted or top-dose-only effect, or effect the other way, or a change in a side signal; the % refers to the signal ratio;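 further: potency means the concentration at half of the fitted maximal effect; plate controls were basal doxycycline-induced cells for no effect and cells given 10 µM MG132 for full effect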
#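 Compounds up to 46 uM were incubated four hours with TMD8 cells whose green CBG68 luciferase is fused to IkappaBalpha; red CBR luminescence normalised the signal, and concentration-effect curves were fitted to fusion, red and ratio data.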
# SW480 rerep = A quantitative high throughput screen for small molecules that induce DNA re-replication in SW480 colon adenocarcinoma cells; 340,000 compounds, 1.8% hits; SW480 DNA re-replication, Hoechst DNA content imaging, 48 h; Potency, µM (highest dose often 46.1 µM), for the others: at the top dose re-replication activation, most hits filed as activators; further: potency means the concentration at half of the fitted maximal effect; % of control where 0% means no effect; nearly all actives have a fitted effect of over 55% in size
#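 Per well, 250 cells were exposed to pinned compound for 48 hr. Nuclear DNA was visualised with Hoechst (40 min, 37 C) and total object intensity recorded by fluorescence scanning.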
# IL-1B inflam inh = qHTS for Inhibitors of Inflammasome Signaling: IL-1-beta AlphaLISA Primary Screen. THP-1 LPS/ATP IL-1B secretion, AlphaLISA, 16 h; stronger effect = lower value. activity change, % at 57.5 µM. 360,000 compounds, 4.7% hits. AID 743279, 2014; in the data active means activity change below about -50%; inconclusive means mostly about -30% to -49%; further: on the % scale 0 is the no-effect control and ±100 the full control effect
#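 THP-1 cells pretreated 1 hr with compounds (up to 57.5 uM final), then stimulated with LPS (250 ng/mL final) plus ATP (1.25 mM final); secreted IL-1B measured by AlphaLISA after 16 hr, decreased signal indicating inhibition.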
# DT40 TDP1 no CPT = qHTS for Inhibitors of human tyrosyl-DNA phosphodiesterase 1 (TDP1): qHTS in cells in absence of CPT | Potency, µM (series often up to 46.2 µM), for the others: at the top dose activity change, negative = growth inhibition, most hits filed as inhibitors | DT40 Tdp1-/- hTDP1 cells, no CPT, ATP luminescence, 48 h | AID 686978, 2013 | 420,000 compounds, 15% hits; further: potency means the concentration at half of the fitted maximal effect; on the % scale 0 is the no-effect control and ±100 the full control effect; nearly all actives have a fitted effect of over 55% in size
#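 Growth of hTDP1-complemented DT40 Tdp1-knockout cells is measured by ATP luminescence after at least 48 hr compound exposure at 37 °C, with DMSO substituting for the 20 nM CPT used in the parallel screen.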
# MCF10A rereplic = A quantitative high throughput screen for small molecules that induce DNA re-replication in MCF 10a normal breast cells; MCF 10A DNA re-replication, Hoechst nuclear intensity, 48 h; Potency, µM (doses to about 46.1 µM), inactives show at the top dose activity, positive = re-replication, hits mostly activators; 350,000 compounds, 2.9% hits; AID 624296, 2012; further: potency means the concentration at half of the fitted maximal effect; % of control where 0% means no effect; nearly all actives have a fitted effect of over 50% in size
# DT40 TDP1 CPT = qHTS for Inhibitors of human tyrosyl-DNA phosphodiesterase 1 (TDP1): qHTS in cells in presence of CPT; 420,000 compounds, 12% hits; Potency, µM (doses to about 46.2 µM), for the others: top-dose activity change, negative = growth inhibition, usual class: inhibitors; chicken DT40 Tdp1-/-;hTDP1 cells + 20 nM CPT, ATP luminescence, 48 h; further: potency means the concentration at half of the fitted maximal effect; on the % scale 0 is the no-effect control and ±100 the full control effect; nearly all actives have a fitted effect of over 55% in size
#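 Chicken DT40 Tdp1-/- cells stably complemented with human TDP1 were seeded at 400 cells/well in medium containing 20 nM camptothecin, exposed to pin-transferred compounds, and grown at 37 °C for at least 48 hr. Viability was read as ATP luminescence.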
# Starred values were filed as active, the others as inactive; ? = inconclusive; · = not tested or not shown; ! = repeats disagree; [ ] = another dose, or the depositor's remark. Unless noted, the call rests on the fitted dose curve; in most records, active means well fitted curve in the direction sought with a large enough effect; inconclusive means small, poorly fitted or top-dose-only effect, or another doubt; inactive means no such curve, though single readings can be large; an effect the other way counts as inactive or inconclusive.
SMILES,BCR signal inh,SW480 rerep,IL-1B inflam inh,DT40 TDP1 no CPT,MCF10A rereplic,DT40 TDP1 CPT
CN1C(=O)C(c2nnc(Nc3cccc4ccccc34)s2)C2CC1(C)Oc1ccccc12 (configuration not stated),?,30%,?,?,?,?
COc1cc(C(=O)NCCOc2cc(C)ccc2C(C)C)cc(OC)c1OC,?,?,-63*,12µM*,?,?
COc1nc(-c2ccc(Cl)cc2)ccc1-c1noc(-c2ccco2)n1,-9%,-3%,-2,-11%,?,?
Cc1cnc(C)c(-c2ccc(F)c3c2OC(CNC(=O)Cc2c(F)cccc2F)C3)n1 (configuration not stated),·,·,·,-11%,·,9%
COc1ccc(C(=O)Nc2cc([N+](=O)[O-])ccc2N2CCCC2)cc1,?,-7%,1,-13%,-5%,7%
CCN(CC)S(=O)(=O)c1ccc(/C=C/C(=O)OCC(=O)NCc2ccco2)cc1,1%,-1%,-10,?,?,9.2µM*
CCOc1ccc(NC(=O)CCS(=O)(=O)c2cccc3nonc23)cc1,·,·,·,-22%,·,-14%
CCCCN1C(=O)N(CCc2ccc(F)cc2)S(=O)(=O)c2cc(C(F)(F)F)ccc21,7%,-11%,-4,?,24%,-17%
Cc1ccc(CNC(=O)C2CCN(S(=O)(=O)c3ccc4c(c3)CC(C)N4C(=O)C3CC3)CC2)cc1 (configuration not stated),1%,-27%,-2,0%,13%,-11%
C[C@H](CO)N1C[C@H](C)[C@H](CN(C)C(=O)CC2CC2)Oc2cc(Br)ccc2S1(=O)=O,·,·,14,-8%,·,-6%
N#CCC(=O)N/N=C/c1cn(Cc2ccc(Cl)cc2Cl)c2ccccc12,4%,?,·,?,12µM*,-7%
Cc1csc2ncnc(N3CCN(C(=S)Nc4ccc(F)cc4F)CC3)c12,?,-5%,-13,15µM*,0%,?
CC(C)OCCCn1c(SCC(=O)Nc2ccccc2C(F)(F)F)nc2nccnc2c1=O,-1%,-16%,5,8%,0%,1%
O=C(CCCOC(=O)c1cccnc1Cl)c1ccc(Br)cc1,3%,-4%,-2,?,-1%,?
COc1cc2c(cc1OC)CN(CC(=O)Nc1cccc([N+](=O)[O-])c1)CC2,-14%,-10%,-19,16µM*,4%,?
N=c1n(CC(=O)c2ccc([N+](=O)[O-])cc2)c2ccccc2n1Cc1ccccc1Cl,0%,3%,-60*,2.9µM*,-2%,2.9µM*
O=C(C1CCCN(Cc2cccc(Cl)c2)C1)N1CCCCC1 (configuration not stated),0%,-67%,6,26µM*,1%,?
CCCn1c(=N)n(CC(=O)c2ccco2)c2ccccc21,?,3%,-18,-19%,3%,-24%
CCN(CC)S(=O)(=O)c1ccc(N2CCOCC2)c(NC(=O)Cc2ccccc2)c1,4%,-4%,0,4%,-6%,3%
CCCNC(=O)c1cc2c(c(-c3cccc(-c4ccccc4F)c3)n1)[C@H](CCO)N(C(=O)CC1CC1)C2,·,·,-12,16µM*,·,16µM*
COc1ccc(N/N=C(\C#N)C(=N)SCc2ccccc2)cc1,?,-2%,-23,7.3µM*,?,4.6µM*
Cc1c(-c2nc(N)nc(Nc3ccccc3F)n2)oc2ccccc12,?,?,-18,18µM*,18%,?
CCn1c2ccccc2c2cc(NC(=O)N3CCCCC3)ccc21,·,·,?,23µM*,·,18µM*
COCCn1c(=O)c(-c2cccc(C#N)c2)nc2cnc(OCc3ccccc3)nc21,·,·,·,-24%,·,-11%
COC(=O)C[C@@H]1CC[C@H](NC(=O)Nc2ccc(OC)cc2)[C@@H](CO)O1,·,·,-57*,8%,·,2%
SMILES,BCR signal inh,SW480 rerep,IL-1B inflam inh,DT40 TDP1 no CPT,MCF10A rereplic,DT40 TDP1 CPT
CCCCNC(=O)c1ccc2nc(CC)c(N(CCC(C)C)CCN(C)C)n2c1,·,·,-11,?,·,?
CCOC(=O)/C(=N/Nc1ccccc1)Sc1nnc(CCc2ccccc2)n1-c1ccccc1,-13%,0%,-73*,4%,-22%,-1%
CCN(CC)CCOC(=O)c1ccc(N/C=C(/C#N)c2nc(-c3ccc4c(c3)OCO4)cs2)cc1,2%,?,32,5.2µM*,18µM*,3.7µM*
CCCCc1c(-c2ccc(OC)c(OC)c2)ncn1CCc1ccccc1OC,·,·,-51*,5.8µM*,·,5.8µM*
Nc1nc(C(=O)N2CCOCC2)nn1S(=O)(=O)c1ccc(Cl)cc1,6%,1%,0,?,-1%,?
CN1CCN(C(=O)CCCN2C(=O)/C(=C/c3ccccc3)SC2=S)CC1,?,?,-97*,16µM*,?,18µM*
O=C(N/N=C/c1ccc(O)cc1)c1ccc(COc2cc(Cl)ccc2Cl)o1,?,2%,24,?,18µM*,?
Cc1cccc(CN2CCN(C3CN(Cc4ccc([N+](=O)[O-])cc4)S(=O)(=O)C3)CC2)c1 (configuration not stated),·,·,-7,23µM*,·,16µM*
CC1(C(=O)NCc2cccs2)Cc2c(-c3ccccc3)ccnc2O1 (configuration not stated),·,·,35,6.5µM*,·,5.8µM*
Cc1cc(C)c(C)c(S(=O)(=O)N2CCN(CC(=O)Nc3sccc3C#N)CC2)c1C,0%,-56%,17,?,4%,26µM*
CC1CN(CCC(=O)N2CCCC(C(=O)c3nccn3C)C2)Cc2cc(Cl)ccc2O1 (configuration not stated),·,·,·,-18%,·,23%[9.04 µM]
Cc1ccc(NC(=O)C(Cc2ccccc2)n2cccc2)cc1C (configuration not stated),·,·,·,16µM*,·,12µM*
O=C1NC(Cc2ccccc2)c2nc3cc(Cl)ccc3c(=O)n2-c2ccccc21 (configuration not stated),1%,·,·,·,·,·
COc1ccc(N2CCN(S(=O)(=O)CCNC(=O)COc3ccccc3C)CC2)cc1,1%,-2%,15,?,9%,?
COc1ccc(-n2c(-c3ccc(F)cc3)cn3c4c(=O)n(C)c(=O)n(C)c4nc23)cc1,·,·,·,7%,·,-4%
